Drawing on PubChem BioAssay (NCATS), this text covers Potency for 40 compounds.

Inconclusive results are not listed. A call without a number means that no potency is given here. Activity calls are given as the source filed them. Calls come from the whole dose curve; as a rule, active = well fitted inhibition curve with a large enough effect; inconclusive = small, poorly fitted or top-dose-only effect; inactive = flat fitted curve, though single readings scatter.
Potency is the fitted concentration of half-maximal effect.

The assay can be described thus: BET inhibitor-based combinations targeting novel dependencies in MECOM-rearranged (r) AML: AML-191 cell line (AID 2202236; note: nearly all actives have a fitted effect of over 35% in size). The conditions noted are these: AML-191 viability, CellTiter-Glo luminescence, 48 h; series mostly up to 46 µM. From the text: Ecotropic viral insertion site 1 (EVI1) is located on chromosome 3q26.2 as part of the MECOM (MDS and EVI1 complex) locus. Under normal hematopoiesis, EVI1 is a regulator of hematopoietic stem cell maintenance and self-renewal and EVI1 levels decrease as the cells differentiate. In approximately 5-10% of de novo acute myeloid leukemia (AML) EVI1 is aberrantly expressed, including Chromosomal inv(3)(q21;q26.2) or t(3;3)(q21;q26.2) alterations (MECOM-r) that account for about 50% of AML with EVI1 overexpression 31. AMLs with high levels of EVI1 have a poor prognosis and an overall survival time averaging between 10-14 months. EVI1 overexpression confers resistance in leukemia cells, highlighting the need to develop new targeted therapies for EVI1 overexpressing AMLs.
Here, we performed an unbiased chemical drug screening by evaluating the single agent activity of a collection of 2,480 oncology-focused, approved and investigational drugs (NCATS Mechanism Interrogation Plates, MIPE v5.0) against a panel of seven AML cell lines. These included four MECOM-r cell-lines (AML-191, AML-194, UCSD-AML1 and HNT-34) and three non-MECOM-r AMLs (MV4-11, OCI-AML3 and SET-2). Exploiting the mechanistic redundancy built in the library, we identified target-level sensitivities in MECOM-r AML cells and relative activity as compared to other AML subtypes.
A collection of 2480 mechanistically annotated dugs (MIPE v5.0) was used to screen four 3q26.2 rearranged AML cell lines and three non-3q26.2 rearranged AML cell lines. This library purposely exploits redundancy by including multiple inhibitors of key onco-targets, while simultaneously encompassing mechanistic diversity, targeting more than 800 distinct mechanisms of action. Briefly, cells were seeded in 5 uL of growth media using a Multidrop Combi dispenser into 1536 well white polystyrene tissue culture treated plates (Corning) at a density of 500cells/well. For each cell-line, for each of the 2480 drugs in MIPE v5.0 library, an 11-point dose curve was generated via a 1536 pin-tool. Plates were incubated for 48 hr at standard incubator conditions, covered by a stainless steel gasketed lid to prevent evaporation. Cell viability was determined by luminescence based, Cell Titer Glo assay (Promega). In detail, 3 uL of Cell Titer Glo were added to each well and plates were incubated at room temperature for 15 min with a stainless-steel lid in place. Luminescence readings were taken using a Viewlux (PerkinElmer) with a 2 s exposure time per plate. Compound dose-response curves were normalized to DMSO and empty well controls on each plate. Quantitative drug activity data from dose-response curves was determined utilizing area Under the Curve (AUC) and Z-transformed AUC (Z-AUC, a mean-centering transformation applied to each individual cell-line screened).
A general note: ATP-based viability assays read luminescence as a measure of living cells.
Consider `C=C(C)[C@H]1Cc2c(ccc3c2O[C@@H]2COc4cc(OC)c(OC)cc4[C@@H]2C3=O)O1`, for which the Potency is 934 nM (active).

For `C[C@]12CC[C@@H]3[C@@H](CCC4=CC(=O)CC[C@@H]43)[C@@H]1CC[C@@H]2OC(=O)CCc1ccccc1`, the Potency entry was “inactive”.

As for `COc1cccc2c1C(=O)c1c(O)c3c(c(O)c1C2=O)C[C@@](O)(C(=O)CO)CC3OC1CC(N2CCOC(OC)C2)C(O)C(C)O1` (stereo not given in full), the Potency is 5.3 nM (active).

With `CC(C)(O)/C=C\C(=O)[C@](C)(O)[C@H]1[C@H](O)C[C@]2(C)[C@@H]3CC=C4[C@@H](C=C(O)C(=O)C4(C)C)[C@]3(C)C(=O)C[C@@]12C`, the Potency was 93.4 nM (active).

For the compound `CCN1C[C@]2(OC(=O)c3ccccc3NC(C)=O)CC[C@H](OC)[C@@]34[C@H]5CC6[C@@H](OC)C[C@](O)(C(C[C@@H]23)[C@@H]14)[C@@]5(O)[C@@H]6OC`, the Potency entry is “inactive”.

For the compound `CN1C(=O)COc2c(C(=O)NC3CN4CCC3CC4)cc(Cl)cc21` (stereo not given), the Potency result is “inactive”.

For `C/C=C(\C)C(=O)N[C@@H](c1ccccc1)[C@@H](O)C(=O)O[C@H]1C[C@@]2(O)[C@@H](OC(=O)c3ccccc3)[C@@H]3[C@]4(OC(C)=O)CO[C@@H]4C[C@H](O)[C@@]3(C)C(=O)[C@H](OC(C)=O)C(=C1C)C2(C)C`, the Potency is 46.8 nM (active).

`N#CC(O[C@@H]1O[C@H](CO[C@@H]2O[C@H](CO)[C@@H](O)[C@H](O)[C@H]2O)[C@@H](O)[C@H](O)[C@H]1O)c1ccccc1` (stereo not given in full): the Potency result is “inactive”.

Take `CN(C)CCN(C)CCc1ccc(Cl)c(Cl)c1`: the Potency result was “inactive”.

On to `C#CC1(O)CCC2C3CCC4=CC(=O)CCC4(C)C3CCC21C` (stereo not given), for which the Potency result is “inactive”.

Consider `NC(=O)[C@@H](CC1CC1)[C@@H](CCC(F)(F)F)C(=O)N[C@H]1N=C(c2ccccc2)c2cccc(F)c2NC1=O`, for which the Potency entry is “inactive”.

`CC1(C)CC[C@]2(NC(=O)C(C)(F)F)CC[C@]3(C)[C@H](C(=O)C=C4[C@@]5(C)C=C(C#N)C(=O)C(C)(C)[C@@H]5CC[C@]43C)[C@@H]2C1`: the Potency is 1860 nM (active).

In the case of `C[C@H]1CCC/C=C/C2C[C@H](O)C[C@H]2[C@H](O)/C=C/C(=O)O1` (stereo not given in full), the Potency was 332 nM (active).

With `CN1C(=O)[C@@H](NC(=O)[C@H](CCC(F)(F)F)[C@H](CCC(F)(F)F)C(N)=O)N=C(c2ccccc2)c2ccccc21`, the Potency entry is “inactive”.

`Cc1sc2c(c1C)C(c1ccc(Cl)cc1)=N[C@@H](CC(N)=O)c1nnc(C)n1-2`: the Potency was 209 nM (active).

Take `Cn1c(CCCCCCC(=O)NO)nc2cc(N(CCCl)CCCl)ccc21`: the Potency is 2630 nM (active).

Take `CC(C)[C@]12O[C@H]1[C@@H]1O[C@@]13[C@@]1(C)CCC4=C(COC4=O)[C@@H]1C[C@@H]1O[C@@]13C2=O`: the Potency was 83.3 nM (active).

As to `C=C[C@H]1CN2CCC1C[C@@H]2[C@@H](O)c1ccnc2ccccc12` (stereo not given in full), the Potency entry is “inactive”.

Consider `Clc1ccccc1C(c1ccccc1)(c1ccccc1)n1cccn1`, for which the Potency entry was “inactive”.

For the compound `CC(=O)Nc1ccc(OC[C@](C)(O)C(=O)Nc2ccc([N+](=O)[O-])c(C(F)(F)F)c2)cc1`, the Potency result was “inactive”.

For the compound `O=P1(N(CCCl)CCCl)NCCCO1` (stereo not given), the Potency entry is “inactive”.

Consider `O=C(O)C1=CCCN(CCOC(c2ccc(C(F)(F)F)cc2)c2ccc(C(F)(F)F)cc2)C1`, for which the Potency entry was “inactive”.

As to `C[C@H](Nc1ncnc2nc[nH]c12)c1nc2ccc(F)cc2c(=O)n1-c1ccccc1`, the Potency is 5250 nM (active).

For the compound `CC(O)(CS(=O)(=O)c1ccc(F)cc1)C(=O)Nc1ccc(C#N)c(C(F)(F)F)c1` (stereo not given), the Potency result is “inactive”.

For `NN=C(N)N`, the Potency entry was “inactive”.

Turning to `COC1(CS(=O)c2ccccc2)CCN(CCc2c[nH]c3ccc(F)cc23)CC1` (stereo not given), the Potency result is “inactive”.

In the case of `CC1(N2CCC(n3c([C@@H]4CCCNC4)nc4ccccc43)CC2)CCCCCCC1`, the Potency was 20900 nM (active).

`CCOC(=O)c1c(C(C#N)=CN)c2ccc(Cl)c(Cl)c2n1C`: the Potency entry was “inactive”.

As to `COC(=O)[C@]12CCC(C)(C)C[C@H]1[C@H]1C(=O)C=C3[C@@]4(C)C=C(C#N)C(=O)C(C)(C)[C@@H]4CC[C@@]3(C)[C@]1(C)CC2`, the Potency was 1860 nM (active).

Turning to `COc1cc2cc(c1Cl)N(C)C(=O)C[C@H](OC(=O)C(C)C)[C@]1(C)O[C@@H]1[C@H](C)[C@@H]1C[C@@](O)(NC(=O)O1)[C@H](OC)/C=C/C=C(\C)C2`, the Potency entry is “inactive”.

Regarding `CC(=O)OC[C@H]1O[C@@H]([S-])[C@H](OC(C)=O)[C@@H](OC(C)=O)[C@@H]1OC(C)=O.CC[PH+](CC)CC.[Au]`, the Potency was 1050 nM (active).

In the case of `C[C@]12CC[C@@H]3c4ccc(OC(=O)N(CCCl)CCCl)cc4CC[C@H]3[C@@H]1CC[C@@H]2OP(=O)(O)O`, the Potency result is “inactive”.

Turning to `CCOc1ccccc1-n1c(C(C)N2CCN(C(=O)COc3ccc(Cl)cc3)CC2)nc2ccccc2c1=O` (stereo not given), the Potency was 2630 nM (active).

`COCC1(CO)C(=O)C2CCN1CC2` (stereo not given): the Potency is 10500 nM (active).

For `C[C@@]12OC(=O)[C@]1([C@@H](O)[C@@H]1C=CCCC1)NC(=O)[C@@H]2CCCl`, the Potency was 26.3 nM (active).

As for `CCOC(=O)Nc1ccc(NCc2ccc(F)cc2)cc1N`, the Potency result was “inactive”.

For `COc1ccc(C(=O)N2CCCC2=O)cc1`, the Potency result is “inactive”.

For `C[C@]12COC(=O)C[C@@H]1CC[C@@H]1[C@@H]2CC[C@@]2(C)[C@H]1CC[C@]2(C)O`, the Potency entry was “inactive”.

In the case of `CCCN1CCO[C@@H]2c3cc(O)ccc3OC[C@H]21`, the Potency entry is “inactive”.

Consider `COC1=C[C@@H]2[C@@H]3Cc4ccc(OC)c(O)c4[C@]2(CCN3C)CC1=O`, for which the Potency entry is “inactive”.
